# Assay results: PubChem BioAssay
# The source made the active and inactive calls.
# Experiments:
# [1] = anti-His antibody binders, primary screen, artefact control for SMM control protein annotation, biochemical, small-molecule microarray, 635 nm fluorescence (AID 1128); conditions: anti-His Alexa647 antibody binding, higher = more signal;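 further: score merges feature fluorescence with signal-to-noise for each printed compound spot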
# [2] = test system: Human papillomavirus type 1a E7 protein (residues 1-88); test: HPV1a E7 small-molecule binders, primary screen, biochemical, small-molecule microarray, residues 1-88, 635 nm (AID 1129); conditions: small-molecule microarray binding, fluorescence 635 nm; higher = more signal
# [3] = target: Focal adhesion kinase 1 (Homo sapiens) (UniProt Q05397); test: small-molecule microarray binders of FAK, primary screen, biochemical, 635/667 nm fluorescence, BSA, DTT (AID 1130); conditions: PTK2 binding, 635 nm fluorescence, higher = more signal;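 further: composite of spot emission at 667 nm and signal to noise over triplicate slides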
# Focal adhesion kinase 1 (Homo sapiens), sequence (Q05397 whole entry, looked up): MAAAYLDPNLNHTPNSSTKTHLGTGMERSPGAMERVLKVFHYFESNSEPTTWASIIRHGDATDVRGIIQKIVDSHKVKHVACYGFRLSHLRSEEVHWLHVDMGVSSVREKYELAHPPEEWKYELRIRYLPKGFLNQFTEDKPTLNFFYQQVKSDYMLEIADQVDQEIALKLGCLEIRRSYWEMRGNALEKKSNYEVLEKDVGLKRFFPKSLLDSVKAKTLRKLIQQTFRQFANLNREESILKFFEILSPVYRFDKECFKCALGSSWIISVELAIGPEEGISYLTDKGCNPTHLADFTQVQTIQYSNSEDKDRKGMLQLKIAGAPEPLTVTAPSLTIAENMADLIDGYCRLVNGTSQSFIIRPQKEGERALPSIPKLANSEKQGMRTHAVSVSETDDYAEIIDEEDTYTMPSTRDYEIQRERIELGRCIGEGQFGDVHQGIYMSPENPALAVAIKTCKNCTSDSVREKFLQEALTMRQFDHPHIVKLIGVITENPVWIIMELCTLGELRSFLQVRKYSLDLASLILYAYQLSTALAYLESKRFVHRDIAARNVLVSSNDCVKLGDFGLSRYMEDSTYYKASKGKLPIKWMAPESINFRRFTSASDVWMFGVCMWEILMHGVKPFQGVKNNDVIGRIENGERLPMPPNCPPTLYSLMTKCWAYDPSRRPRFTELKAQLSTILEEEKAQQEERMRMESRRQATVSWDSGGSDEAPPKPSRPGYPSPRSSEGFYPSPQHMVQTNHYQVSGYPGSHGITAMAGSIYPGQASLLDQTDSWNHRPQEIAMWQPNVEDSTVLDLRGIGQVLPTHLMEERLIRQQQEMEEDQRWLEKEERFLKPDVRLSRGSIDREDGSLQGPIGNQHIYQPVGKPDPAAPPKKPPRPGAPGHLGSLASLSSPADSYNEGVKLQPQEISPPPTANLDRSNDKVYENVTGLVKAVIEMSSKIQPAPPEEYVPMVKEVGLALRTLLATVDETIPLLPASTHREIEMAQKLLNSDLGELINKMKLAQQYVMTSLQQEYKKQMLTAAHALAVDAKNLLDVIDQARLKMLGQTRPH
# [4] = test system: Fibrinogen (Alexa647-labelled); test: fibrinogen binders on compound microarrays, profiling panel, artefact control for SMM control-protein annotation, biochemical, small-molecule microarray, 635/667 nm fluorescence (AID 1131); conditions: fibrinogen-A647 binding fluorescence, higher = more signal;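 further: z-score merges 667 nm fluorescence with per-spot signal-to-noise over triplicate slides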
# [5] = target: Follistatin (Homo sapiens) (UniProt P19883); test: follistatin binders on small-molecule microarrays, primary screen, biochemical, small-molecule microarray, 635/667 nm fluorescence (AID 1132); conditions: FST binding, 635 nm fluorescence, higher = more signal
# Follistatin (Homo sapiens), sequence (P19883 whole entry, looked up): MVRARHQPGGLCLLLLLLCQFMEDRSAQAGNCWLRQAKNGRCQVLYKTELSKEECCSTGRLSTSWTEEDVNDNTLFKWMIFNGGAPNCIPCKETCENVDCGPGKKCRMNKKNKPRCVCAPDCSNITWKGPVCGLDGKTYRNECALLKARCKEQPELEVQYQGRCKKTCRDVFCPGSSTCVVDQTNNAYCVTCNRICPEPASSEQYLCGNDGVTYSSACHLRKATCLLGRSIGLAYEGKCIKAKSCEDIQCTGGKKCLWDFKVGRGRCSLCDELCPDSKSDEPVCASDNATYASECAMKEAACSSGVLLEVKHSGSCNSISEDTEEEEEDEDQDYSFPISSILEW
# [6] = target: Fibroblast growth factor 2 (Homo sapiens) (UniProt P09038); test: FGF2 binders on small-molecule microarrays, primary screen, biochemical, small-molecule microarray, 635/667 nm fluorescence (AID 1133); conditions: small-molecule microarray binding, FGF2, fluorescence 635/667; higher = more signal
# Fibroblast growth factor 2 (Homo sapiens), sequence (P09038 whole entry, looked up): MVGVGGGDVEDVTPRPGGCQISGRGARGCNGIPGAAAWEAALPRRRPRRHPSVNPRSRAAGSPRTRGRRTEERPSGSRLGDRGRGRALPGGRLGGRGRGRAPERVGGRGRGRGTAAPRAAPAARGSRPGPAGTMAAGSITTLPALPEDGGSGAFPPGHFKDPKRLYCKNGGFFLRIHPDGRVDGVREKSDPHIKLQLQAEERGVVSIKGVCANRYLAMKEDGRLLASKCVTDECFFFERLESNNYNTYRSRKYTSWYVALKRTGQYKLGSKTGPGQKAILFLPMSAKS
# [7] = mitochondrial membrane potential change in A549 cells, profiling panel, cell-based, JC-1 fluorescence, basal, 24 h, 100 nL (AID 1138); conditions: higher = more signal;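 further: A549 lung adenocarcinoma cells under basal conditions with no added stimulus; test concentration not given here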
# Lefty1 = Lefty1 binders on small-molecule microarrays, primary screen, biochemical, small-molecule microarray, 635/667 nm fluorescence (AID 1139); conditions: small-molecule microarray binding, fluorescence 635/667; higher = more signal
# [8] = test system: wheat germ agglutinin (Triticum aestivum), Alexa647-labelled; test: wheat germ agglutinin binders on compound microarrays, profiling panel, artefact control for SMM control-protein annotation, biochemical, small-molecule microarray, 635/667 nm fluorescence (AID 1140); conditions: WGA-A647 binding, 635 nm fluorescence, higher = more signal;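 further: score merges 667 nm feature emission with signal to noise over triplicate slides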
# [9] = target: Luciferin 4-monooxygenase (Photinus pyralis) (UniProt P08659); test: firefly luciferase enzyme inhibitors, primary screen, biochemical, luminescence, purified enzyme, 2006 set (AID 1141); conditions: SteadyGlo luminescence, 30 min, higher = more signal, called active from +8 up or from −8 down;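 further: cell-free assay with purified firefly luciferase at 100 ng per well in PBS; test concentration not given here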
# Luciferin 4-monooxygenase (Photinus pyralis), sequence (P08659 whole entry, looked up): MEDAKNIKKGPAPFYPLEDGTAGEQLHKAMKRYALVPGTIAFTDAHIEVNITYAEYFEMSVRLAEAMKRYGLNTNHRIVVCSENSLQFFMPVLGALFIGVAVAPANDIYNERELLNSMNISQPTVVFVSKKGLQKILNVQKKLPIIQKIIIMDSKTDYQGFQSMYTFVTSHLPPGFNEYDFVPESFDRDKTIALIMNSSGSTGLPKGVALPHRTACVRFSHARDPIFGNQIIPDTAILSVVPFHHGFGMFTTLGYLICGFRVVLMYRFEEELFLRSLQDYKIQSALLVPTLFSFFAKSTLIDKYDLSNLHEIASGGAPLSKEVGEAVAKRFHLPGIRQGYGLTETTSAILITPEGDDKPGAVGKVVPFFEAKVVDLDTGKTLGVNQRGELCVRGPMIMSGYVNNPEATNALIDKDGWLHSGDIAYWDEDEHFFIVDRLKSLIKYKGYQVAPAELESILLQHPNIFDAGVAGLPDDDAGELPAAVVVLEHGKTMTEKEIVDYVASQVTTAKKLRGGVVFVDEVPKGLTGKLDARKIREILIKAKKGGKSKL
SMILES,composite z-score [1],composite z-score [2],composite z-score [3],composite z-score [4],composite z-score [5],composite z-score [6],z-score [7],composite z-score (Lefty1),composite z-score [8],z-score [9]
O=C1[C@@]23C=C(Br)[C@H](C[C@@H]2COC3)[C@]12CO2,-2.07,-3.63,0.406,-2.79,-0.362,-0.829,-0.096,-0.921,-2.06,-0.0914 (inactive)
CS(=O)(=O)CCOC(=O)C1=CC(CCCO)=CC(C2CC2)N(Cc2cc3c(cc2Br)OCO3)C=C1C(=O)OCCS(C)(=O)=O (stereo not given),1.97,0.419,-0.0438,1.01,1.18,0.198,1.29,0.477,1.15,-0.395 (inactive)
CC(=O)n1cc(C(O)C2C=CC3C(=O)NC(=O)C3N2Nc2ccccn2)c2ccccc21 (stereo not given),0.426,0.355,1.74,0.0552,0.242,-0.219,0.471,-0.0259,0.0414,-1.35 (inactive)
CCOC(=O)C1=C[C@@H](C(C)C)N(S(=O)(=O)c2ccc(C)cc2)[C@H]1c1ccccc1F,0.654,1.2,-0.0031,1.02,0.96,0.307,2.33,0.187,0.927,1.82 (inactive)
O=C1OCCC=C[C@H]2OC34C=CCN(CCN5CCOCC5)C(=O)[C@H]3N(CCCCCO)C(=O)[C@@H]4C12 (stereo not given in full),-0.166,0.56,0.398,0.709,-0.211,-0.363,0.791,-0.301,0.615,-0.956 (inactive)
O=C(O)C1N=C(c2ccc(OCCCO)cc2)N(c2ccccc2)O1 (stereo not given),1.73,1.1,0.817,0.953,1.3,1.18,0.0657,0.369,0.207,-7.84 (inactive)
CCCC1(C(=O)OC)C=C2C(=C(c3ccccc3)C(=O)C2C)CN1 (stereo not given),0.295,0.412,0.198,0.453,0.13,-0.299,1.63,0.0496,0.858,1.11 (inactive)
COCCCNC(=O)[C@@H]1c2ccccc2C(=O)N(Cc2ccccc2OC)[C@H]1c1ccc(CO)cc1,2.1,0.133,0.503,-0.444,0.832,1.42,-0.374,1.07,0.701,1.43 (inactive)
CC(=CC1CCCCC1)[C@@H](NC(=O)c1cccnc1)c1ccc(-c2ccccc2)cc1,0.219,0.242,-0.0341,0.0017,-0.0317,-0.741,-0.637,-0.496,0.495,0.722 (inactive)
C=CCN(Cc1ccccc1)C(=O)C(c1cccs1)N(C(=O)/C=C\C(=O)O)c1ccc(CCOCCO)cc1 (stereo not given),-0.709,-0.755,-0.618,-1.23,-1.32,-0.78,1.37,-1.16,-1.01,-3.88 (inactive)
OCC1C=C(/C=C/c2ccccc2)CN1Cc1ccccc1Br (stereo not given),1.5,0.278,-0.18,0.891,1.29,1.39,0.426,1.51,0.94,-1.05 (inactive)
COc1ccc(C(O)C2C=CC3C(=O)N(C)C(=O)C3N2N(c2ccccc2)c2ccccc2)c2ccccc12 (stereo not given),2.54,-0.172,-0.278,0.384,1.41,0.392,0.419,1.09,1.07,-0.091 (inactive)
CCCCCCc1nc(-c2ccc(-c3ccc(Cl)c(Cl)c3)o2)cc2c1[Si](C(C)C)(C(C)C)O[C@H]2c1ccccc1,-0.403,-0.73,-0.132,-1.34,-0.348,-0.434,-0.859,0.0259,1.04,0.712 (inactive)
